Assay outcomes from PubChem BioAssay.
The sample as a whole holds a higher share of hits than the screen did.
Pf Dd2 growth: inhibitors of Plasmodium falciparum Dd2 growth; 120,000 compounds, 4.3% hits; AID 1347417; P. falciparum Dd2 growth, SYBR Green, 72 h; Potency, µM (highest dose often 28.9 µM), without a hit: top-dose activity, negative = inhibition, most hits filed as inhibitors; active means well fitted inhibition curve with a large enough effect;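 further: plate controls were DMSO vehicle for no effect and reference drug for full effect; nearly all actives have a fitted effect of over 65% in size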
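Infected erythrocytes (Dd2, 0.3% parasitemia, 2.5% hematocrit final) are added to compound in RPMI-1640/Albumax II medium, grown 72 h at 37C in low oxygen, then lysed with saponin/Triton-X containing SYBR Green and read by fluorescence.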
The depositor's hits bear a star; i = inactive; [ ] = another dose, or the depositor's remark. Potency means the concentration at half of the fitted maximal effect.

SMILES	Pf Dd2 growth
Cn1cnc2ccc(-c3cccc(C(F)(F)F)c3)nc2c1=O	4.5µM*
CN1C[C@@H](NC(=O)c2cccnc2)C[C@H]1c1nc(-c2ccncc2)no1	-28%[44.1 µM]
CC(C)NC[C@H]1O[C@@H]2C[C@@H](CC(=O)N3CCOCC3)O[C@@H]2[C@@H]1O	23%[44.1 µM]
CCCN1C(=O)Cc2cc(C(=O)NCc3ccco3)ccc21	-19%
COCCn1nc2n(c1=O)CCN(C(=O)c1ccc(OC)cc1OC)CC2	i
Cc1ccc(Nc2nnc(-c3ccc(C)c(S(=O)(=O)N4CCN(C)CC4)c3)c3ccccc23)cc1	7.9µM*
COCCn1cnc2ccc(OCc3ccc(Cl)cc3)nc2c1=O	11µM*
CN(c1ccc(F)cc1)C1CN(C(=O)OC(C)(C)C)C1	-22%[44.1 µM]
Cc1cnc(N2CC3CCC(C2)N3CC(F)(F)F)s1	1%
COCCN1C(=O)CO[C@H]2CN(c3nccc(OC)n3)C[C@H]21	-2%[44.1 µM]
Cc1nc(-c2ccc(F)cc2)n(CC(=O)Nc2cc(F)ccc2F)c(=O)c1CCO	-16%
O=C(c1cc(F)ccc1F)N1CCN(C(=O)c2nnn3c2COC(c2ccccc2)C3)CC1 (centres undefined)	i
O=C(CCc1nc(C2CCCN2C(=O)C2CC2)no1)NCCC1=CCCCC1 (centres undefined)	i
C=Cc1cccc(-c2nccn2-c2cccc(CN)c2)c1	-28%
CCC(=O)N1c2ccccc2CC1C(=O)NCCN1CCN(c2cccc(Cl)c2)CC1 (centres undefined)	-23%
Cc1ccc(-c2cc3c(=O)n(CCNC(=O)c4ccc(F)c(F)c4)ccn3n2)c(C)c1	i
COc1ccc(S(=O)(=O)c2cn(C)c3cc(N4CCCCCC4)c(F)cc3c2=O)cc1	8.9µM*
Cc1ccc(-c2ccc3nnc(CNC(=O)c4cccc(N(C)C)c4)n3n2)cc1	i
Cc1nc(N2CCC(NC(=O)c3ccccc3Cl)CC2)cc(C(F)(F)F)n1	i
CC(C)c1nnc(C2CN(C(=O)c3cccs3)CC23CCOCC3)o1 (centres undefined)	-11%
COC(=O)c1ccc(Cn2c(SCc3ccccc3F)nc3ccncc32)cc1	-17%
O=C(NCc1ccco1)N1CC(c2noc(C3CCCN3CC3CC3)n2)C1 (centres undefined)	i
COC(=O)c1c(NC(=O)c2cc(OC)c(OC)c(OC)c2Br)sc2c1CCC(C)C2 (centres undefined)	62%
OC1CC(c2cc(NCC3(c4ccccc4)CCOCC3)ncn2)C1 (centres undefined)	-7%
CC(=O)N1CCC(N2C[C@@H]3OCC(=O)N(Cc4ccccc4)[C@@H]3C2)CC1	-14%[44.1 µM]
SMILES	Pf Dd2 growth
CC(=O)Nc1cccc(OCc2nnc(C(=O)N3CCC[C@@H]3c3ccc(Br)cc3)n2Cc2ccccc2)c1	-22%
CCO[C@H]1CN(Cc2cc3c(cc2OC)OCCCO3)C[C@@H]1O	-15%
CN1CCN(C(=O)C[C@@H]2CCNC[C@@H]2Cc2cc(-c3ccccc3)on2)CC1	i
O=C(c1ccoc1)N1CCC2(CC1)CN(C1CCC1)CC2CO (centres undefined)	8%
COc1ccc(-c2nc(C)nc3c2CN(Cc2ccc(NC(C)=O)cc2)CC3)cc1	i
Cc1ccc(CN2CCCC(c3nc(C(C)C)no3)CCNC(=O)CC2)o1 (centres undefined)	-1%
COCc1cn(C[C@H]2C[C@@H](NS(=O)(=O)CC(C)C)[C@H](O)[C@@H]2O)nn1	17%[44.1 µM]
Cc1noc(C)c1S(=O)(=O)N1CCC(C(=O)Nc2ccc(Br)cc2)CC1	-12%
CCCN(CC1CCOC1)C(=O)Nc1ccc(CC)cc1 (centres undefined)	-4%[5.79 µM]
Cc1ccc(NC(=O)NCC2CCN(Cc3cccc(Cl)c3)CC2)cc1Cl	10µM*
CCN(CC)c1ccc(NC(=O)Cn2c(C)c3cnn(-c4ccccc4)c(=O)c3c2C)c(C)c1	10%
O=C(Cc1cccc(F)c1)N1CCC(n2cnnc2-c2ccccc2)C1 (centres undefined)	25%
CCn1ccc(C(=O)N2CCC(Cc3ccc(C(=O)N4CCOCC4)cc3)CC2)n1	12%
CO[C@@H]1COCC[C@H]1NC(=O)c1cccc(Oc2ccccc2)c1	-13%
COc1ccc(CNc2oc(COc3cccc(C)c3)nc2C#N)cc1	0%
Cn1ccc(NC(=O)C2(C)CN(Cc3ccccc3)Cc3ccc(N4CCOCC4)nc32)n1 (centres undefined)	i
COc1ccc(-c2cc(N3CCC(NC(=O)c4ccc(F)cc4Cl)CC3)n[nH]2)cc1	i
CCc1ccccc1NC(=O)CN1C(=O)NC2(CCC(C)CC2)C1=O (centres undefined)	i
CC(=O)N1CCN(c2cc(-c3noc([C@@H]4CCCN4Cc4ccc(CO)o4)n3)ccn2)CC1	i
CCc1ccc(NC(=O)Cn2c(-c3ccc(Cl)cc3)nc(C)c(CCO)c2=O)cc1	-12%
OCCC1CN(c2nc(-c3ccccc3)nc3c2CCC3)CCN1C1CCCC1 (centres undefined)	10µM*
CCOC(=O)c1ccc(NC(=O)N2Cc3[nH]cnc3C[C@H]2c2nc(-c3ccc(C)cc3)no2)cc1	-8%
CCC(Cc1ccccc1)NC(=O)Cn1ncc2c3ccccc3n(Cc3ccc(F)cc3)c2c1=O (centres undefined)	-5%
CCc1ccc(OCCSc2nc(-c3cccc(C)c3)nc3cc(=O)[nH]n23)cc1	i
CN(Cc1ccc(-c2ccccc2)cc1)C(=O)Nc1ccccc1	-3%[44.1 µM]
SMILES	Pf Dd2 growth
O=c1[nH]c(C2CCCN(Cc3cccc4ccccc34)C2)nn1-c1ccc(Cl)cc1 (centres undefined)	11%
Cc1cnc(C2CC2)n1CCNC(=O)C(C)C	5%
Cn1ccc(NC(=O)[C@@H]2C[C@@H](c3ccc(F)cc3)N(Cc3ccccc3)C2)n1	13µM*
COc1ccccc1OCCn1c(-c2ccc(Cl)cc2)nc2ccccc2c1=O	-10%
CC(=O)NC1(C)CCCN(Cc2cccc(-c3ccccc3)c2)C1 (centres undefined)	8.9µM*
COC(=O)[C@@H]1Cc2ncn(Cc3ccccc3)c2CN1S(=O)(=O)Cc1ccccc1	11µM*
Cc1ccc(NC(=O)C2CC(=O)N(c3n[nH]c4cccc(F)c34)C2)cc1 (centres undefined)	8%
CCC(=O)N1CCC(n2c(C)cnc2-c2ccncc2)CC1	10%
CCOc1ccccc1N(C)C(=O)C1CCCN(c2ncnc3c2nc2n3CCCCC2)C1 (centres undefined)	-2%
Cc1nncn1C1CCN(S(=O)(=O)c2cc(F)cc(F)c2)CC1	-1%
Cc1ccc(S(=O)(=O)N(CC(O)Cn2c3ccccc3c3ccccc32)c2cccc(C(=O)N(C)C)c2)cc1 (centres undefined)	8.9µM*
COCCNC(=O)CC(c1ccccc1OC)c1cn(C)c2ccccc12 (centres undefined)	i
Cc1cccc(NC(=O)Cn2c(N(C)Cc3ccccc3)nc(C)cc2=O)c1	5µM*
CN1C[C@H](C(=O)Nc2nccs2)C[C@H]1c1cccc(C(F)(F)F)c1	2.8µM*
Cc1cccc(C(=O)N2C(C(=O)NCc3ccccc3)COC23CCN(C(=O)CC(C)(C)C)CC3)c1 (centres undefined)	7.9µM*
CN1CC(=O)N(c2ccc(Cl)cc2)Cc2c(NCc3ccc(F)cc3)ncnc21	7.9µM*
CC(=O)N[C@@H]1CCNC[C@@H]1c1nc(-c2ccccc2)no1	i
O=C1CC(c2noc(-c3cccc(F)c3)n2)CN1c1ccc(F)c(Cl)c1 (centres undefined)	74%
Cc1ccc(-c2nc3c(c(SCC(=O)N4CCCCC4)n2)Cc2cc(C)ccc2O3)cc1	-22%
COc1ccc(CCNC(=O)c2cc3c(N4CCCC4)nc(C)cn3n2)cc1OC	i
CCc1noc(-c2cccn3c(CNC(=O)c4ccc(F)c(F)c4)nnc23)n1	-4%
C=CCn1c(-c2ccc(F)cc2)cn2cc(C(=O)N[C@@H](C)CO)nc2c1=O	-17%
